The whole screen tested about 1,100 compounds, of which about 390 (35%) were called active. About 30% were inconclusive and are not listed. The call rests on the fitted dose curve; in most records, active means well fitted inhibition curve with a large enough effect; inconclusive means small, poorly fitted or top-dose-only effect; inactive means flat fitted curve, though single readings scatter. The list shows a part of the results.
Each compound was assayed against Luciferin 4-monooxygenase (Photinus pyralis) (UniProt P08659) (assay: qHTS of Nrf2 Activators: Hit Validation in Secondary FLuc Assay). Conditions: firefly luciferase inhibition counter-screen, luminescence; series mostly up to 57.5 µM.
From the text: Many diseases have some form of oxidative stress injury and ties to inflammation, causing a host of problems for the patient. The antioxidant response element (ARE) plays an important role in alleviating the harmful effects of oxidative stress. The antioxidant response element (ARE) is a transcriptional regulatory element involved in the activation of genes coding for a number of antioxidant proteins and detoxifying enzymes. These enzymes work in concert to protect tissues from oxidative insults and chemical toxicities in human hepatocytes and immune cells. The protective effects of ARE activation are primarily triggered through Nrf2 (NF-E2-related factor) binding to and activating AREs. It is known that Nrf2 controls the production of over 250 antioxidant and detoxification proteins (Hu et al., 2006), thereby protecting tissues by increasing cellular antioxidant content and suppressing inflammatory signaling pathways. The transcription factor Nrf2 is a central link between oxidative chemicals, such as phenolic antioxidants and electrophilic compounds, and the activation of ARE. Nrf2 levels are constitutively low as a consequence of its interaction with Keap1, which targets its degradation (Zipper and Mulcahy, 2002). Electrophiles react with key cysteine residues in Keap1, releasing Nrf2 and allowing its translocation to the nucleus. Once within the nucleus, Nrf2 complexes with coactivators such as p300, and binds to the AREs to induce gene transcription of cytoprotective enzymes, resulting in the prevention of toxicity. Activation of Nrf2 protects tissues by increasing cellular antioxidant content and suppressing inflammatory signaling pathways. Identifying novel and potent Nrf2 activators by using the AREc32 cell line to detect ARE activation by small molecules will lead to the identification and development of probes to study protective pathways in multiple tissues. These specific probes are essential to study the ARE pathway, and eventually to determine whether this pathway does activate genes that could protect against a host of diseases, including cardiovascular diseases, obesity, diabetes, Alzheimer's, and Parkinson's disease.
This project's aim is to identify novel and potent Nrf2 activators by using the AREc32 cell line to detect ARE activation by small molecules, which will lead to the identification and development of probes to study the ARE pathway. In this counter assay, we aim to identify false positive as identified from this primary assay using an FLuc assay with an inhibiting read-out.
NIH Chemical Genomics Center [NCGC]
NIH Molecular Libraries Probe Centers Network [MLPCN]
Assay Submitter (PI): Curtis Klaassen, University of Kansas Medical Center
Assess whether an activator in the primary assay potentially causes such activation by inhibitor-induced stabilization of the firefly luciferase reporter enzyme by determining whether it inhibits firefly luciferase in the presence of Km concentrations of its substrates (ATP and D-luciferin).
`Cc1cccc(C(=O)Nc2nnc(SCC(=O)NCc3ccco3)s2)c1` was tested, and the Potency was 2.39 µM (active). With `CCOc1ccc(-n2c(O)c(N=Nc3ccc([N+](=O)[O-])cc3)c(=O)[nH]c2=O)cc1` the Potency was “inactive”. For `Clc1ccccc1Nc1ncnc(-n2cccc2)n1`, the Potency was 2.13 µM (active). With `O=C1c2ccccc2-c2cc3ccccc3cc21` the Potency was 4.78 µM (active). In the case of `NC(=O)c1c(NC(=O)c2ccccc2F)sc2c1CCC2`, the Potency was 1.35 µM (active). `Cn1c(O)c(N=Nc2ccc(S(=O)(=O)N3CCOCC3)cc2)c(=O)n(C)c1=O` was tested, and the Potency was “inactive”. `CC(=CCOc1ccc2ccc(=O)oc2c1)C1=CC(=O)C(C)(C)O1` was tested, and the Potency was “inactive”. `O=C(Nc1ccc(Cl)c(Cl)c1)c1ccco1` was tested, and the Potency was 9.53 µM (active). With `Clc1cccc(/C=N\Nc2nccs2)c1` the Potency was 4.78 µM (active). With `O=C(O)c1ccc([N+](=O)[O-])c([N+](=O)[O-])c1` the Potency was “inactive”. With `Fc1cccc(F)c1-c1nc(-c2ccc(Cl)cc2)no1` the Potency was 2.13 µM (active).

— PubChem BioAssay AID651597 (National Center for Advancing Translational Sciences (NCATS), 2012)
Further: nearly all actives have a fitted effect of over 65% in size.
Potency means the concentration at half of the fitted maximal effect.
